# In PubChem BioAssay AID1159580 (chemical genetic matrix, 2015):
# Hit rate of the full screen: of about 5,500 compounds, about 2,000 (36%) were called active. Another 18% or so got no clear call; they are omitted. The list shows a part of the results. A number with no mark means an inactive call. Cut-off read from the data, not from the text of the source: active = normalized growth mostly below about 0.91 (no sharp cut-off); inconclusive = no clear call, values can overlap the other calls; inactive = mostly above about 0.92.
# Assay: chemical genetic growth profiling, strain panel (AID 1159580);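 note: tested at 20 µM; growth read once vehicle control cultures reached saturation at 30 °C; 1 = growth at the plate median or of vehicle wells; lower values mean less growth of the strain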
# Settings: S. cerevisiae deletion strains, growth OD
# [1] = locus YDL101C, strain DUN1, hits give low values
# [2] = locus YHR030C, strain SLT2, hits give low values
# [3] = locus YAR019C, strain CDC15, hits give low values
# [4] = locus YBL105C, strain PKC1, hits give low values
# [5] = locus YBR135W, strain CKS1, hits give low values
# [6] = locus YBR136W, strain MEC1, hits give low values
# [7] = locus YBR160W, strain CDC28, hits give low values
# [8] = locus YDL017W, strain CDC7, hits give low values
# [9] = locus YDL028C, strain MPS1, hits give low values
# [10] = locus YDL108W, strain KIN28, hits give low values
# [11] = locus YDL132W, strain cdc53, hits give low values
# [12] = locus YDL214C, strain PRR2, hits give low values
# [13] = locus YDR052C, strain DBF4, hits give low values
# [14] = locus YDR054C, strain cdc34, hits give low values
# [15] = locus YDR226W, strain ADK1, hits give low values
# [16] = locus YDR477W, strain SNF1, hits give low values
# [17] = locus YER123W, strain YCK3, hits give low values
# [18] = locus YER133W, strain GLC7, hits give low values
# [19] = locus YFL009W, strain cdc4, hits give low values
# [20] = locus YFL029C, strain CAK1, hits give low values
# [21] = locus YFR003C, strain YPI1, hits give low values
# [22] = locus YFR019W, strain FAB1, hits give low values
# [23] = locus YFR028C, strain CDC14, hits give low values
# [24] = locus YGR040W, strain KSS1, hits give low values
# [25] = locus YGR052W, strain FMP48, hits give low values
# [26] = locus YGR092W, strain DBF2, hits give low values
# [27] = locus YHR079C, strain IRE1, hits give low values
# [28] = locus YHR082C, strain KSP1, hits give low values
# [29] = locus YHR205W, strain SCH9, hits give low values
# [30] = locus YIL147C, strain SLN1, hits give low values
# [31] = locus YJL095W, strain BCK1, hits give low values
# [32] = locus YJL128C, strain PBS2, hits give low values
# [33] = locus YJL157C, strain FAR1, hits give low values
# [34] = locus YJR016C, strain ILV3, hits give low values
# [35] = locus YJR066W, strain TOR1 (second series), hits give low values
# [36] = locus YJR066W, strain TOR1, hits give low values
# [37] = locus YKL048C, strain ELM1, hits give low values
# [38] = locus YKL067W, strain YNK1, hits give low values
# [39] = locus YKL101W, strain HSL1, hits give low values
# [40] = locus YKL193C, strain SDS22, hits give low values
# [41] = locus YKL203C, strain TOR2, hits give low values
# [42] = locus YLR113W, strain HOG1, hits give low values
# [43] = locus YLR133W, strain CKI1, hits give low values
# [44] = locus YLR403W, strain SFP1, hits give low values
# [45] = locus YML070W, strain DAK1, hits give low values
# [46] = locus YMR001C, strain CDC5, hits give low values
# [47] = locus YMR205C, strain PFK2 (second series), hits give low values
# [48] = locus YMR277W, strain FCP1, hits give low values
# [49] = locus YNL006W, strain LST8, hits give low values
# [50] = locus YNL020C, strain ARK1, hits give low values
# [51] = locus YNL161W, strain CBK1, hits give low values
# [52] = locus YNL183C, strain NPR1, hits give low values
# [53] = locus YNL207W, strain RIO2, hits give low values
# [54] = locus YNL222W, strain SSU72, hits give low values
# [55] = locus YNL307C, strain MCK1 (second series), hits give low values
# [56] = locus YOL078W, strain AVO1, hits give low values
# [57] = locus YOL136C, strain PFK27, hits give low values
# [58] = locus YOR061W, strain CKA2, hits give low values
# [59] = locus YOR119C, strain RIO1, hits give low values
# [60] = locus YOR231W, strain MKK1, hits give low values
# [61] = locus YOR329C, strain SCD5, hits give low values
# [62] = locus YPL031C, strain PHO85, hits give low values
# [63] = locus YPL153C, strain RAD53, hits give low values
# [64] = locus YPL204W, strain HRR25, hits give low values
# [65] = locus YPL209C, strain IPL1, hits give low values
# [66] = locus YPL256C, strain CLN2, hits give low values
# [67] = locus YPR025C, strain CCL1, hits give low values
# [68] = locus YPR106W, strain ISR1, hits give low values
# [69] = locus YPR111W, strain DBF20, hits give low values
# [70] = strain NNK1, hits give low values
# [71] = strain TSCII, hits give low values
compound,measurement,setting,value
CC(C)(C)c1ccc(C(=O)N/N=C\c2cc(Cl)cc(Cl)c2O)cc1,normalized growth,"locus YAL013W, strain DEP1, hits give low values",0.909 (active)
same,normalized growth,"locus YBR229C, strain ROT2, hits give low values",0.832 (active)
same,normalized growth,"locus YCL061C, strain MRC1, hits give low values",0.818 (active)
same,normalized growth,[1],0.852 (active)
same,normalized growth,"locus YDR150W, strain NUM1, hits give low values",1.19
same,normalized growth,"locus YEL061C, strain CIN8, hits give low values",0.624 (active)
same,normalized growth,"locus YGR078C, strain PAC10, hits give low values",0.847 (active)
same,normalized growth,[2],0.452 (active)
same,normalized growth,"locus YHR087W, strain rtc3, hits give low values",0.872 (active)
same,normalized growth,"locus YJR043C, strain POL32, hits give low values",0.876 (active)
same,normalized growth,"locus YJR075W, strain HOC1, hits give low values",0.996
same,normalized growth,"locus YKL190W, strain CNB1, hits give low values",0.316 (active)
same,normalized growth,"locus YLR039C, strain RIC1, hits give low values",0.165 (active)
same,normalized growth,"locus YLR058C, strain SHM2 (second series), hits give low values",0.97
same,normalized growth,"locus YLR085C, strain ARP6, hits give low values",0.285 (active)
same,normalized growth,"locus YLR262C, strain YPT6, hits give low values",0.182 (active)
same,normalized growth,"locus YML094W, strain GIM5, hits give low values",0.645 (active)
same,normalized growth,"locus YMR219W, strain ESC1, hits give low values",0.83 (active)
same,normalized growth,"locus YMR263W, strain SAP30, hits give low values",0.893
same,normalized growth,"locus YNL128W, strain TEP1, hits give low values",0.377 (active)
same,normalized growth,"locus YNL153C, strain GIM3, hits give low values",0.826 (active)
same,normalized growth,"locus YNL298W, strain CLA4 (second series), hits give low values",0.642 (active)
same,normalized growth,"locus YNL322C, strain KRE1, hits give low values",0.998
same,normalized growth,"locus YNR030W, strain Alg12, hits give low values",0.617 (active)
same,normalized growth,"locus YPL055C, strain LGE1, hits give low values",0.858
same,normalized growth,"locus YPL241C, strain CIN2, hits give low values",0.428 (active)
same,normalized growth,"locus YPR135W, strain CTF4, hits give low values",0.69
Nc1ccccc1C(=O)N/N=C\c1cc(Cl)cc(Cl)c1O,normalized growth,[3],0.968
same,normalized growth,[4],0.958
same,normalized growth,[5],0.97
same,normalized growth,[6],0.962
same,normalized growth,[7],0.968
same,normalized growth,[8],0.963
same,normalized growth,[9],0.964
same,normalized growth,[1],0.97
same,normalized growth,[10],0.965
same,normalized growth,[11],0.954
same,normalized growth,[12],0.758
same,normalized growth,[13],0.959
same,normalized growth,[14],0.955
same,normalized growth,[15],0.957
same,normalized growth,[16],0.694
same,normalized growth,[17],0.435 (active)
same,normalized growth,[18],0.76
same,normalized growth,[19],0.949
same,normalized growth,[20],0.966
same,normalized growth,[21],0.962
same,normalized growth,[22],0.838
same,normalized growth,[23],0.948
same,normalized growth,[24],0.777
same,normalized growth,[25],0.325 (active)
same,normalized growth,[26],0.13 (active)
same,normalized growth,[2],0.657 (active)
same,normalized growth,[27],0.485 (active)
same,normalized growth,[28],0.682
same,normalized growth,[29],0.564 (active)
same,normalized growth,[30],0.963
same,normalized growth,[31],0.425 (active)
same,normalized growth,[32],0.972
same,normalized growth,[33],0.685 (active)
same,normalized growth,[34],0.976
same,normalized growth,[35],0.404 (active)
same,normalized growth,[36],0.546
same,normalized growth,[37],0.579 (active)
same,normalized growth,[38],0.649 (active)
same,normalized growth,[39],0.301 (active)
same,normalized growth,[40],0.967
same,normalized growth,[41],0.65 (active)
same,normalized growth,[42],0.434 (active)
same,normalized growth,[43],0.586 (active)
same,normalized growth,[44],0.669
same,normalized growth,[45],0.494 (active)
same,normalized growth,[46],0.956
same,normalized growth,[47],0.527 (active)
same,normalized growth,[48],0.958
same,normalized growth,[49],0.967
same,normalized growth,[50],0.516 (active)
same,normalized growth,[51],0.967
same,normalized growth,[52],0.43 (active)
same,normalized growth,[53],0.948
same,normalized growth,[54],0.967
same,normalized growth,[55],0.27 (active)
same,normalized growth,[56],0.969
same,normalized growth,[57],0.588 (active)
same,normalized growth,[58],0.491 (active)
same,normalized growth,[59],0.696 (active)
same,normalized growth,[60],0.393 (active)
same,normalized growth,[61],0.97
same,normalized growth,[62],0.688
same,normalized growth,[63],0.583 (active)
same,normalized growth,[64],0.655 (active)
same,normalized growth,[65],0.969
same,normalized growth,[66],0.456 (active)
same,normalized growth,[67],0.967
same,normalized growth,[68],0.96
same,normalized growth,[69],0.946
same,normalized growth,[70],0.939
same,normalized growth,[71],0.962
O=C(N/N=C\c1cc(Cl)cc(Cl)c1O)c1ccccc1Oc1ccccc1,normalized growth,[3],0.965
same,normalized growth,[4],0.967
same,normalized growth,[5],0.981
same,normalized growth,[6],0.964
same,normalized growth,[7],0.974
same,normalized growth,[8],0.975
same,normalized growth,[9],0.963
same,normalized growth,[1],0.981
same,normalized growth,[10],0.958
same,normalized growth,[11],0.955
same,normalized growth,[12],0.933
same,normalized growth,[13],0.97
same,normalized growth,[14],0.96
same,normalized growth,[15],0.966
same,normalized growth,[16],0.945
same,normalized growth,[17],0.882
same,normalized growth,[18],0.949
same,normalized growth,[19],0.958
same,normalized growth,[20],0.953
same,normalized growth,[21],0.961
same,normalized growth,[22],0.946
same,normalized growth,[23],0.962
same,normalized growth,[24],0.934
same,normalized growth,[25],0.929
same,normalized growth,[26],0.885
same,normalized growth,[2],0.855
same,normalized growth,[27],0.917
same,normalized growth,[28],0.916
same,normalized growth,[29],0.844
same,normalized growth,[30],0.967
same,normalized growth,[31],0.871
same,normalized growth,[32],0.921
same,normalized growth,[33],0.939
same,normalized growth,[34],0.974
same,normalized growth,[35],0.939
same,normalized growth,[36],0.933
same,normalized growth,[37],0.895
same,normalized growth,[38],0.901
same,normalized growth,[39],0.89
same,normalized growth,[40],0.965
same,normalized growth,[41],0.969
same,normalized growth,[42],0.722 (active)
same,normalized growth,[43],0.926
same,normalized growth,[44],0.925
same,normalized growth,[45],0.891
same,normalized growth,[46],0.961
same,normalized growth,[47],0.913
same,normalized growth,[48],0.971
same,normalized growth,[49],0.982
same,normalized growth,[50],0.906
same,normalized growth,[51],0.971
same,normalized growth,[52],0.88
same,normalized growth,[53],0.945
same,normalized growth,[54],0.971
same,normalized growth,[55],0.906
same,normalized growth,[56],0.975
same,normalized growth,[57],0.913
same,normalized growth,[58],0.905
same,normalized growth,[59],0.922
same,normalized growth,[60],0.91
same,normalized growth,[61],0.976
same,normalized growth,[62],0.938
same,normalized growth,[63],0.924
same,normalized growth,[64],0.919
same,normalized growth,[65],0.982
same,normalized growth,[66],0.818 (active)
same,normalized growth,[67],0.966
same,normalized growth,[68],0.968
same,normalized growth,[69],0.952
same,normalized growth,[70],0.959
same,normalized growth,[71],0.967
